Compounds without any hit were thinned out: in the full panel of roughly 83,000, 20% have a hit.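 In brief: 96-well plates, 48 h treatment, single concentration, percent growth endpoint.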 Calls of active or inactive are those of the source. The calls were made as follows: active = growth percent below 10; inactive = the rest.

Here are results for 38 compounds from PubChem BioAssay (NCI).

This assay has as its system UO-31 renal. The assay is described as follows: NCI-60 one-dose screen, 48 h (100 = growth as untreated, 0 = no growth, -100 = all killed). Conditions: 10 µM unless noted.
Regarding `N#C/C(C(=O)c1ccccc1)=C1/C(=O)Nc2ccc(F)cc21`, the growth is 74% (inactive).

For the compound `C=C(C)[C@@H]1CC[C@]2(C(=O)NCCCN)CC[C@]3(C)[C@H](CC[C@@H]4[C@@]5(C)CC[C@H](O)C(C)(C)[C@@H]5CC[C@]43C)[C@@H]12`, the growth was -34.3% [100 µM] (active).

`O=C1/C(=C\c2cn(CC(O)CN3CCCCC3)c3ccccc23)c2ccccc2N1c1c(Cl)cccc1Cl` (stereo not drawn): the growth was -79.8% (active).

With `COc1ccc(OC)c([N+](=O)[O-])c1C(=O)CNC(C)=O`, the growth was 84.7% (inactive).

In the case of `Nc1cccc2c1C(=O)c1cccc(NC(=O)c3ccccc3)c1C2=O`, the growth is 9.99% (active).

As to `CCNc1cc2c(cc1Br)-c1ccccc1C2=O`, the growth is 55.1% (inactive).

For `CCOc1cccc2c(NC(C)CCCN(CC)CC)c(C)cnc12` (stereo not drawn), the growth was 73.3% (inactive).

In the case of `COc1cc(/C=C/C(=O)/C=C/c2ccc(-n3ccnc3C)cc2)ccc1O`, the growth was 4.27% (active).

In the case of `COc1cc(-c2nc(SCCC(C)C)nc(Nc3ccccc3)c2C#N)cc(OC)c1OC`, the growth was 68.4% (inactive).

As to `CN(C)C(=S)Sc1ccc([N+](=O)[O-])cc1[N+](=O)[O-]`, the growth is 16.7% (inactive).

Consider `Nc1ccc(Cl)c([N+](=O)[O-])c1`, for which the growth is 101% (inactive).

Turning to `CCCCCCCCCCCCNC(=S)N/N=C/c1ccccc1O`, the growth was 37.6% (inactive).

In the case of `CC1(C)CC[C@]2(C(=O)OC(=O)[C@]34CCC(C)(C)C[C@@H]3C3=CC[C@@H]5[C@@]6(C)CCC(=O)C(C)(C)[C@@H]6CC[C@@]5(C)[C@]3(C)CC4)CC[C@]3(C)C(=CC[C@@H]4[C@@]5(C)CCC(=O)C(C)(C)[C@@H]5CC[C@]43C)[C@H]2C1`, the growth is 59.9% [100 µM] (inactive).

As to `COc1cccc(-c2[nH]c(=S)ncc2C(=O)c2ccccc2)c1`, the growth was 75.9% (inactive).

In the case of `O=C(N=c1n(-c2ccccc2)nc2n1CCN2C1=NCCN1C(=O)c1ccc(Cl)cc1)c1ccc(Cl)cc1`, the growth is 59.8% (inactive).

As for `COc1cc2c(=O)[nH]c3cc([N+](=O)[O-])ccc3c2cc1[N+](=O)[O-]`, the growth is 19.6% (inactive).

As for `NC(=O)CC1C=CCC1` (stereo not drawn), the growth is 91.5% (inactive).

On to `O=C(Nc1cccc2ccccc12)c1cc2ccccc2cc1O`, for which the growth was -19.2% (active).

As for `Cc1ccc(N)c(O)c1`, the growth was 84.5% (inactive).

On to `CCOC(=O)CCC[P+](c1ccccc1)(c1ccccc1)c1ccccc1`, for which the growth was 87.5% (inactive).

For `CCN(CC)c1cc(N)c(Cc2c(N)cc(N(CC)CC)cc2Cl)c(Cl)c1`, the growth was 68.5% (inactive).

Regarding `CSc1nc(N)c(N=Nc2ccc(S(=O)(=O)Nc3nnc(C)s3)cc2)c(=O)[nH]1`, the growth is 76.9% (inactive).

Turning to `CC1(C)C(=O)/C(=C\c2cccnc2)C[C@]2(C)[C@H]3CC[C@@H]4[C@H]5[C@H](C(=O)/C=C/c6cccnc6)CC[C@]5(C(=O)O)CC[C@@]4(C)[C@]3(C)CC[C@@H]12`, the growth is -32.9% [100 µM] (active).

In the case of `N#CCCc1c[nH]c2ccccc12`, the growth is 68% (inactive).

Regarding `C[C@@H]1C[C@H]2C(=O)O[C@@H](C)[C@H](NC(=O)[C@H](Cc3cc(F)cc(F)c3)NC(=O)Nc3ccc(C4CC4)cc3F)C(=O)N3CCC[C@H]3C(=O)N3CCCC[C@H]3C(=O)N[C@@H](C)C(=O)N2C1`, the growth was 8.68% (active).

Regarding `CCN(CC)CCCC(C)Nc1c2ccc(C)cc2nc2ccc(OC)cc12` (stereo not drawn), the growth is -16.5% (active).

`C#CCNC(=O)CC[C@]1(C)[C@H]2CC[C@@H]3[C@@H]([C@@](C)(O)CCC=C(C)C)CC[C@@]3(C)[C@]2(C)CC[C@H]1C(=C)C`: the growth is -95.8% [100 µM] (active).

Take `CC1(C)CC[C@]2(C(=O)O)CC[C@]3(C)C(=CC[C@@H]4[C@@]5(C)C/C(=C/c6ccco6)C(=O)C(C)(C)[C@@H]5CC[C@]43C)[C@@H]2C1`: the growth was -98.1% [100 µM] (active).

In the case of `C=C(C)[C@@H]1CC[C@]2(C(=O)O)CC[C@]3(C)[C@H](CC[C@@H]4[C@@]5(C)C/C(=C/c6ccco6)C(=O)C(C)(C)[C@@H]5CC[C@]43C)[C@@H]12`, the growth was -95.4% [100 µM] (active).

Take `C[n+]1cccc(NC(=O)c2ccc3ccc4ccc(C(=O)Nc5ccc[n+](C)c5)nc4c3n2)c1`: the growth is 65.4% (inactive).

On to `Cc1ccc(S(=O)(=O)N/N=C2\CC3CCC2(C)C3(C)C)cc1` (stereo not drawn), for which the growth was 86.4% (inactive).

In the case of `CCOC(=O)c1nn(C2CCCCO2)c2ccc(NC(=O)Cn3nnc4ccccc43)cc12` (stereo not drawn), the growth is 82.6% (inactive).

For the compound `Cn1cc(-c2nnc(-c3cn(C)c4ncc(Br)cc34)o2)c2ccccc21`, the growth is 61.4% (inactive).

In the case of `O=C(Nc1ccc(Oc2ccc(F)cc2)c(Cl)c1)c1cccnn1`, the growth was 55% (inactive).

On to `Cc1ccc2c(n1)C(=O)C(Cl)=C(Nc1ccc(N3CCN(C)CC3)cc1)C2=O`, for which the growth was -97.4% (active).

With `c1cc2ccc1CNCCN1CCNCc3ccc(cc3)Oc3ccc(cc3)CNCCN(CCNCc3ccc(cc3)O2)CCNCc2ccc(cc2)Oc2ccc(cc2)CNCC1`, the growth was 85.3% (inactive).

Turning to `Cc1ccc(-c2cn(C/C=C3\C=CN(S(=O)(=O)c4ccccc4)CC3)nn2)cc1`, the growth is 72.6% (inactive).

On to `CCCCCCCCN(CCCCCCCC)CC(O)c1ccc(Cl)c(C)c1Cl` (stereo not drawn), for which the growth is 45.1% (inactive).
